Source: PubChem (The Scripps Research Institute Molecular Screening Center)
TR-FRET SRC-2 ct – TR-FRET artefact, counter-screen to PPARgamma/SRC-2 agonist assay; actives 0.4% (n = 200,000); AID 1049; hits give high values; TR-FRET ratio at 8 µM; in the data active = TR-FRET ratio above about 2000
SRC1 TRFRET art – flags TR-FRET format artefacts in PPARgamma SRC-1 recruitment agonist screen | TR-FRET detection artefact counter-screen, emission ratio; hits give high values | TR-FRET ratio at 8 µM | actives 0.34% (n = 99,000) | AID 1051; in the data active = TR-FRET ratio above about 2300
PPARg SRC3 recr – promotes SRC-3 coactivator recruitment by human PPARgamma | actives 0.26% (n = 200,000) | P37231 | activation, % at 8 µM | biochemical PPARgamma/SRC-3 coactivator recruitment assay | AID 731; in the data active = activation above about 23%
Target sequence (P37231 whole entry, looked up): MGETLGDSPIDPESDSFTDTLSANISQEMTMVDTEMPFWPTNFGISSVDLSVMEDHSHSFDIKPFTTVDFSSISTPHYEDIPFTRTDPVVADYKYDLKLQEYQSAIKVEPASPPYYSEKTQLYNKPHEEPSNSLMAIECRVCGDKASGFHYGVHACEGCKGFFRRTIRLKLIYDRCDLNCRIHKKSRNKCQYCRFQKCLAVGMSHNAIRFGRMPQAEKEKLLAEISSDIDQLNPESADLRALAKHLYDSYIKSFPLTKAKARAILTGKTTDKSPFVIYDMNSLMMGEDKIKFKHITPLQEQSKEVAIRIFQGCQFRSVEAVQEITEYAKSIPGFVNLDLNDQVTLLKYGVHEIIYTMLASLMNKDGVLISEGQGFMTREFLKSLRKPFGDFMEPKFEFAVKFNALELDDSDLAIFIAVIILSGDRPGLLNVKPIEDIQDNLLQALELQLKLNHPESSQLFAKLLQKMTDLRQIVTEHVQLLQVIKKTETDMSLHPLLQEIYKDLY
PPARg SRC2 recr – PPARgamma-driven SRC-2 recruitment agonism. P37231. PPARgamma LBD-SRC-2 recruitment, biochemical. activation, % at 8 µM. actives 0.34% (n = 200,000). AID 1032
PPARg SRC-1 ag – promotes SRC-1 coactivator recruitment by human PPARgamma; P37231; PPARgamma-SRC-1 coactivator recruitment biochemical assay; activation, % at 8 µM; actives 0.41% (n = 200,000); AID 631; in the data active = activation above about 19%
SRC3 TRFRET art – counter-screen for PPARgamma SRC-3 recruitment agonists: TR-FRET artefact. PPARgamma/SRC-3 format; hits give high values. TR-FRET ratio at 8 µM. actives 0.39% (n = 99,000). AID 1048; in the data active = TR-FRET ratio above about 2000
PPARg SRC2 conf – confirmation of agonists of SRC-2 recruitment by human PPARgamma | biochemical SRC-2 recruitment by PPARgamma | activation, % at 8 µM | shares compounds with PPARg SRC3 recr | actives 52% (n = 790)
PPARg SRC1 conf – confirmation of agonists of SRC-1 recruitment by human PPARgamma. shares compounds with PPARg SRC3 recr. PPARgamma–SRC-1 coactivator recruitment biochemical assay. activation, % at 8 µM. actives 43% (n = 790). AID 1300; in the data active = activation above about 20%
PPARg SRC3 conf – confirmation of agonists of SRC-3 recruitment by human PPARgamma. AID 1301. actives 29% (n = 790). activation, % at 8 µM. shares compounds with PPARg SRC3 recr. biochemical PPARgamma-SRC-3 coactivator recruitment, agonist mode; in the data active = activation above about 24%
Numbers stand for hits. Rows were chosen to be rich in hits. Some 0.84% of all compounds tested hit in one or more screens of this group. Rule as the data show it, unless noted: active = activation above about 22%; inactive = the rest.

Cc1ccc(C(=O)OCC(=O)c2ccc[nH]2)s1 was read as TR-FRET SRC-2 ct inactive, SRC1 TRFRET art inactive, PPARg SRC3 recr inactive, PPARg SRC2 recr inactive, PPARg SRC-1 ag inactive and SRC3 TRFRET art inactive.
`CC1CC(C(F)(F)F)n2nc(C(=O)O)cc2N1` (stereo not drawn) gave TR-FRET SRC-2 ct inactive, PPARg SRC3 recr inactive, PPARg SRC2 recr inactive and PPARg SRC-1 ag inactive.
For CCOC(=O)N1CCN(C(=O)c2ccc(CNS(=O)(=O)c3ccc(C)cc3)cc2)CC1 the results were TR-FRET SRC-2 ct inactive, PPARg SRC3 recr inactive, PPARg SRC2 recr inactive and PPARg SRC-1 ag inactive.
`COc1ccc2c(c1)O[C@@H](c1cccc(C(F)(F)F)c1)[C@H](OC(=O)N[C@H]1CCCc3ccccc31)C2=O` gave TR-FRET SRC-2 ct inactive, SRC1 TRFRET art inactive, PPARg SRC3 recr inactive, PPARg SRC2 recr 25, PPARg SRC-1 ag inactive, SRC3 TRFRET art inactive, PPARg SRC2 conf inactive, PPARg SRC1 conf inactive and PPARg SRC3 conf inactive.
Cc1cccc2cc(CN(Cc3ccc(F)cc3)Cc3nnnn3C3CCCC3)c(=O)[nH]c12 was read as TR-FRET SRC-2 ct 4917, PPARg SRC3 recr 61.6, PPARg SRC2 recr 111.9, PPARg SRC-1 ag inactive, PPARg SRC2 conf inactive, PPARg SRC1 conf inactive and PPARg SRC3 conf inactive.
For CCN(CC)c1ccc(C=Nc2ccc(C)cc2)c(O)c1 the results were TR-FRET SRC-2 ct inactive, PPARg SRC3 recr inactive, PPARg SRC2 recr inactive and PPARg SRC-1 ag inactive.
`CC(C)C(C)NC(=O)CSc1nc2scc(-c3ccco3)c2c(=O)n1-c1ccccc1` (stereo not drawn) gave TR-FRET SRC-2 ct inactive, PPARg SRC3 recr inactive, PPARg SRC2 recr inactive and PPARg SRC-1 ag inactive.
Screening Nc1c(C(=O)Nc2ccc(Br)cc2)sc2nc(-c3ccco3)ccc12 returned TR-FRET SRC-2 ct inactive, PPARg SRC3 recr inactive, PPARg SRC2 recr 22.6, PPARg SRC-1 ag inactive, PPARg SRC2 conf inactive, PPARg SRC1 conf inactive and PPARg SRC3 conf inactive.
Screening CCC1(C)Cc2c(C#N)c(N)sc(=S)c2CO1 (stereo not drawn) returned TR-FRET SRC-2 ct inactive, PPARg SRC3 recr 27.0, PPARg SRC2 recr inactive, PPARg SRC-1 ag inactive, PPARg SRC2 conf inactive, PPARg SRC1 conf inactive and PPARg SRC3 conf inactive.
Cc1cc2cc(CNC(=O)C3CC3)ccc2n1C was read as TR-FRET SRC-2 ct inactive, PPARg SRC3 recr inactive, PPARg SRC2 recr inactive and PPARg SRC-1 ag inactive.
For O=[N+]([O-])c1cc(Cc2ccccc2)cc(C=Nc2ccc(N3CCOCC3)cc2)c1O the results were TR-FRET SRC-2 ct 2504, SRC1 TRFRET art 3128, PPARg SRC3 recr 39, PPARg SRC2 recr 65, PPARg SRC-1 ag 51, SRC3 TRFRET art 2652, PPARg SRC2 conf inactive, PPARg SRC1 conf inactive and PPARg SRC3 conf inactive.
`N#Cc1c(N)nc(SCC(=O)NCc2ccc3c(c2)OCO3)c(C#N)c1-c1cccs1` gave TR-FRET SRC-2 ct inactive, PPARg SRC3 recr inactive, PPARg SRC2 recr inactive and PPARg SRC-1 ag inactive.
CCOC(=O)C1CCN(C(=O)CSc2c3c(nc4ccccc24)CCC3)CC1 was read as TR-FRET SRC-2 ct inactive, SRC1 TRFRET art inactive, PPARg SRC3 recr inactive, PPARg SRC2 recr 23, PPARg SRC-1 ag inactive, SRC3 TRFRET art inactive, PPARg SRC2 conf 24, PPARg SRC1 conf inactive and PPARg SRC3 conf inactive.
Cc1ccc(OCc2nnc(NC(=O)OCC(C)C)s2)c(C)c1 was read as TR-FRET SRC-2 ct inactive, PPARg SRC3 recr inactive, PPARg SRC2 recr inactive and PPARg SRC-1 ag inactive.
Screening CC1N(C)c2cccc3cccc(c23)N1C returned TR-FRET SRC-2 ct inactive, PPARg SRC3 recr inactive, PPARg SRC2 recr 25.0, PPARg SRC-1 ag inactive, PPARg SRC2 conf 24.2, PPARg SRC1 conf inactive and PPARg SRC3 conf inactive.
For Cc1cc(OCC(O)CN2C(C)CCCC2C)ccc1C(C)C (stereo not drawn) the results were TR-FRET SRC-2 ct inactive, SRC1 TRFRET art inactive, PPARg SRC3 recr inactive, PPARg SRC2 recr inactive, PPARg SRC-1 ag inactive and SRC3 TRFRET art inactive.
